# Measurements published in the supplement of paper PMC8728848.
# This excerpt belongs to a sample that is enriched for the strongest signals.
# B1: CLECb-Precomplexed (Mus musculus), P43025 (protein)
# chain: MAKNGLVLCILVVSLLLDQTDGYPSRMKARKHSKRRVKAKDDDLKSQVEKLWREVNALKEMQALQTVCLRGTKVHKKCYLASEGLKHYHEANEDCISKGGTLVVPRNSDEINALRDYGKRSLPGVNDFWLGINDMVTEGKFLDVHGFAVSFLNWDRAQPSGGKRENCVLFSQSAQGKWSDEACRSSKRYICEFIIPTRTRPLEQKLISEEDLAANDILDYKDDDDKV
# How the values were obtained:
# Experiment in all cases: glycan array binding signal (z-score within array); higher = stronger binding
# Conditions in all cases: glycan notation: IUPAC condensed, linker removed
# [1] = molecular target: Fuc(a1-2)Gal(b1-3)GlcNAc6S
# Method in brief: (§1)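 Glycan array data came from 3228 arrays in the Consortium for Functional Glycomics database, and only arrays with an available protein sequence were kept. Glycan names were put into IUPAC-condensed notation, and columns mapping to the same glycan were averaged. The binding signal is a within-array Z-score, averaged across arrays of one protein sequence run at different concentrations or buffers and across linkers. A negative Z-score can be read as non-binding.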
# [2] = molecular target: Fuc(a1-2)Gal(b1-4)GlcNAc(b1-2)Man(a1-3)[Fuc(a1-2)Gal(b1-4)GlcNAc(b1-2)Man(a1-6)]Man(b1-4)GlcNAc(b1-4)GlcNAc
# Method in brief: as §1
# [3] = molecular target: Fuc(a1-2)Gal6S(b1-3)GlcNAc
# Method in brief: as §1
# [4] = molecular target: Fuc(a1-2)[GalNAc(a1-3)]Gal(b1-4)Glc
# Method in brief: as §1
# [5] = molecular target: Fuc(a1-2)[GalNAc(a1-3)]Gal(b1-4)GlcNAc(b1-2)Man(a1-3)[Fuc(a1-2)[GalNAc(a1-3)]Gal(b1-4)GlcNAc(b1-2)Man(a1-6)]Man(b1-4)GlcNAc(b1-4)GlcNAc
# Method in brief: as §1
# [6] = molecular target: Fuc(a1-2)[GalNAc(b1-3)]Gal
# Method in brief: as §1
# [7] = molecular target: Fuc(a1-3)[Gal(b1-4)]GlcNAc
# Method in brief: as §1
# [8] = molecular target: Fuc(a1-3)[Gal(b1-4)]GlcNAc(b1-6)[Gal(b1-3)GlcNAc(b1-3)]Gal(b1-4)Glc
# Method in brief: as §1
# [9] = molecular target: Fuc(a1-3)[Gal3S(b1-4)]GlcNAc6S
# Method in brief: as §1
# [10] = molecular target: Gal(a1-3)Gal(b1-3)GlcNAc(b1-3)GalNAc
# Method in brief: as §1
# [11] = molecular target: Gal(a1-3)Gal(b1-3)[Fuc(a1-4)]GlcNAc(b1-2)Man(a1-3)[Gal(a1-3)Gal(b1-3)[Fuc(a1-4)]GlcNAc(b1-2)Man(a1-6)]Man(b1-4)GlcNAc(b1-4)GlcNAc
# Method in brief: as §1
# Gal(a1-3)GalNAc = molecular target: Gal(a1-3)GalNAc
# Method in brief: as §1
# [12] = molecular target: Gal(b1-3)GlcNAc(b1-3)Gal(b1-3)GlcNAc
# Method in brief: as §1
# [13] = molecular target: Gal(b1-3)GlcNAc(b1-3)Gal(b1-4)GlcNAc(b1-2)Man(a1-3)[Gal(b1-3)GlcNAc(b1-3)Gal(b1-4)GlcNAc(b1-2)Man(a1-6)]Man(b1-4)GlcNAc(b1-4)GlcNAc
# Method in brief: as §1
# [14] = molecular target: Gal(b1-3)GlcNAc(b1-6)[Gal(b1-3)]GalNAc
# Method in brief: as §1
# [15] = molecular target: Gal(b1-3)[Fuc(a1-4)]GlcNAc(b1-2)Man
# Method in brief: as §1
# [16] = molecular target: Gal(b1-3)[Fuc(a1-4)]GlcNAc(b1-2)Man(a1-3)[Gal(b1-3)[Fuc(a1-4)]GlcNAc(b1-2)Man(a1-6)]Man(b1-4)GlcNAc(b1-4)[Fuc(a1-6)]GlcNAc
# Method in brief: as §1
# [17] = molecular target: Gal(b1-3)[Fuc(a1-4)]GlcNAc(b1-3)Gal(b1-3)[Fuc(a1-4)]GlcNAc
# Method in brief: as §1
# [18] = molecular target: Gal(b1-4)GlcNAc(b1-2)Man(a1-3)[GlcNAc(b1-2)Man(a1-6)]Man(b1-4)GlcNAc(b1-4)GlcNAc
# Method in brief: as §1
# [19] = molecular target: Gal(b1-4)GlcNAc(b1-2)[Gal(b1-4)GlcNAc(b1-6)]Man(a1-6)[Gal(b1-4)GlcNAc(b1-2)Man(a1-3)]Man(b1-4)GlcNAc(b1-4)GlcNAc
# Method in brief: as §1
# [20] = molecular target: Gal(b1-4)GlcNAc(b1-3)Gal(b1-4)Glc
# Method in brief: as §1
# [21] = molecular target: Gal(b1-4)GlcNAc(b1-3)Gal(b1-4)GlcNAc(b1-2)Man(a1-3)[Gal(b1-4)GlcNAc(b1-3)Gal(b1-4)GlcNAc(b1-2)Man(a1-6)]Man(b1-4)GlcNAc(b1-4)GlcNAc
# Method in brief: as §1
# [22] = molecular target: Gal(b1-4)GlcNAc(b1-3)Gal(b1-4)GlcNAc(b1-3)Gal(b1-4)GlcNAc(b1-2)[Gal(b1-4)GlcNAc(b1-3)Gal(b1-4)GlcNAc(b1-3)Gal(b1-4)GlcNAc(b1-6)]Man(a1-6)[Gal(b1-4)GlcNAc(b1-3)Gal(b1-4)GlcNAc(b1-3)Gal(b1-4)GlcNAc(b1-2)Man(a1-3)]Man(b1-4)GlcNAc(b1-4)[Fuc(a1-6)]GlcNAc
# Method in brief: as §1
# [23] = molecular target: Gal(b1-4)GlcNAc(b1-3)Gal(b1-4)GlcNAc(b1-3)Gal(b1-4)GlcNAc(b1-3)Gal(b1-4)GlcNAc(b1-3)Gal(b1-4)GlcNAc(b1-2)Man(a1-3)[Gal(b1-4)GlcNAc(b1-3)Gal(b1-4)GlcNAc(b1-3)Gal(b1-4)GlcNAc(b1-3)Gal(b1-4)GlcNAc(b1-3)Gal(b1-4)GlcNAc(b1-2)Man(a1-6)]Man(b1-4)GlcNAc(b1-4)GlcNAc
# Method in brief: as §1
# [24] = molecular target: Gal(b1-4)GlcNAc(b1-3)Gal(b1-4)GlcNAc(b1-3)Gal(b1-4)GlcNAc(b1-3)Gal(b1-4)GlcNAc(b1-3)Gal(b1-4)GlcNAc(b1-2)[Gal(b1-4)GlcNAc(b1-3)Gal(b1-4)GlcNAc(b1-3)Gal(b1-4)GlcNAc(b1-3)Gal(b1-4)GlcNAc(b1-3)Gal(b1-4)GlcNAc(b1-6)]Man(a1-6)[Gal(b1-4)GlcNAc(b1-3)Gal(b1-4)GlcNAc(b1-3)Gal(b1-4)GlcNAc(b1-3)Gal(b1-4)GlcNAc(b1-3)Gal(b1-4)GlcNAc(b1-2)Man(a1-3)]Man(b1-4)GlcNAc(b1-4)[Fuc(a1-6)]GlcNAc
# Method in brief: as §1
# [25] = molecular target: Gal3S(b1-4)[Fuc(a1-3)]Glc6S
# Method in brief: as §1
# [26] = molecular target: Gal3S(b1-4)[Fuc(a1-3)]GlcNAc6S
# Method in brief: as §1
# Gal3S6S(b1-4)GlcNAc = molecular target: Gal3S6S(b1-4)GlcNAc
# Method in brief: as §1
# Gal6S(b1-4)Glc6S = molecular target: Gal6S(b1-4)Glc6S
# Method in brief: as §1
# Gal6S(b1-4)GlcNAc6S = molecular target: Gal6S(b1-4)GlcNAc6S
# Method in brief: as §1
# [27] = molecular target: GalNAc(b1-4)GlcNAc(b1-2)Man(a1-3)[GalNAc(b1-4)GlcNAc(b1-2)Man(a1-6)]Man(b1-4)GlcNAc(b1-4)GlcNAc
# Method in brief: as §1
# [28] = molecular target: GlcNAc(a1-4)Gal(b1-4)GlcNAc(b1-3)Gal(b1-4)GlcNAc
# Method in brief: as §1
# [29] = molecular target: GlcNAc(b1-3)Gal(b1-4)GlcNAc(b1-2)Man(a1-3)[GlcNAc(b1-3)Gal(b1-4)GlcNAc(b1-2)Man(a1-6)]Man(b1-4)GlcNAc(b1-4)[Fuc(a1-6)]GlcNAc
# Method in brief: as §1
# [30] = molecular target: GlcNAc(b1-3)Gal(b1-4)GlcNAc(b1-3)Gal(b1-4)GlcNAc(b1-3)Gal(b1-4)GlcNAc(b1-2)Man(a1-3)[GlcNAc(b1-3)Gal(b1-4)GlcNAc(b1-3)Gal(b1-4)GlcNAc(b1-3)Gal(b1-4)GlcNAc(b1-2)Man(a1-6)]Man(b1-4)GlcNAc(b1-4)[Fuc(a1-6)]GlcNAc
# Method in brief: as §1
# GlcNAc(b1-3)Man = molecular target: GlcNAc(b1-3)Man
# Method in brief: as §1
# [31] = molecular target: GlcNAc(b1-3)[GlcNAc(b1-4)][GlcNAc(b1-6)]GlcNAc
# Method in brief: as §1
# [32] = molecular target: GlcNAc(b1-4)Gal(b1-4)GlcNAc
# Method in brief: as §1
# [33] = molecular target: GlcNAc(b1-4)GlcNAc(b1-4)GlcNAc
# Method in brief: as §1
# [34] = molecular target: GlcNAc(b1-4)GlcNAc(b1-4)GlcNAc(b1-4)GlcNAc(b1-4)GlcNAc(b1-4)GlcNAc
# Method in brief: as §1
# [35] = molecular target: Neu5Ac(a2-3)Gal(b1-3)GlcNAc(b1-2)Man(a1-3)[GlcNAc(b1-4)][Neu5Ac(a2-3)Gal(b1-3)GlcNAc(b1-2)Man(a1-6)]Man(b1-4)GlcNAc(b1-4)GlcNAc
# Method in brief: as §1
# [36] = molecular target: Neu5Ac(a2-3)Gal(b1-4)GlcNAc(b1-2)Man(a1-3)[Neu5Ac(a2-6)Gal(b1-4)GlcNAc(b1-2)Man(a1-6)]Man(b1-4)GlcNAc(b1-4)GlcNAc
# Method in brief: as §1
# [37] = molecular target: Neu5Ac(a2-3)Gal6S(b1-4)GlcNAc
# Method in brief: as §1
# [38] = molecular target: Neu5Ac(a2-3)[GalNAc(b1-4)]Gal(b1-4)GlcNAc
# Method in brief: as §1
# Neu5Ac(a2-6)Gal = molecular target: Neu5Ac(a2-6)Gal
# Method in brief: as §1
# [39] = molecular target: Neu5Ac(a2-6)Gal(b1-4)GlcNAc(b1-2)Man(a1-3)Man(b1-4)GlcNAc(b1-4)GlcNAc
# Method in brief: as §1
# [40] = molecular target: Neu5Ac(a2-6)Gal(b1-4)GlcNAc(b1-2)Man(a1-3)[Neu5Ac(a2-3)Gal(b1-4)GlcNAc(b1-2)Man(a1-6)]Man(b1-4)GlcNAc(b1-4)GlcNAc
# Method in brief: as §1
# [41] = molecular target: Neu5Ac(a2-6)Gal(b1-4)GlcNAc(b1-2)Man(a1-3)[Neu5Ac(a2-6)Gal(b1-4)GlcNAc(b1-2)Man(a1-6)]Man(b1-4)GlcNAc(b1-4)[Fuc(a1-6)]GlcNAc
# Method in brief: as §1
# [42] = molecular target: Neu5Ac(a2-6)Gal(b1-4)GlcNAc(b1-3)Gal(b1-4)GlcNAc(b1-3)Gal(b1-4)GlcNAc(b1-2)Man(a1-3)[Neu5Ac(a2-6)Gal(b1-4)GlcNAc(b1-3)Gal(b1-4)GlcNAc(b1-3)Gal(b1-4)GlcNAc(b1-2)Man(a1-6)]GalNAc
# Method in brief: as §1
binder,measurement,setting,value
B1,glycan array binding signal (z-score),[1],-0.588
same,glycan array binding signal (z-score),[2],2.16
same,glycan array binding signal (z-score),[3],-0.377
same,glycan array binding signal (z-score),[4],-0.431
same,glycan array binding signal (z-score),[5],-0.336
same,glycan array binding signal (z-score),[6],-0.291
same,glycan array binding signal (z-score),[7],0.129
same,glycan array binding signal (z-score),[8],0.092
same,glycan array binding signal (z-score),[9],-0.231
same,glycan array binding signal (z-score),[10],0.142
same,glycan array binding signal (z-score),[11],9.55
same,glycan array binding signal (z-score),Gal(a1-3)GalNAc,-0.387
same,glycan array binding signal (z-score),[12],-0.229
same,glycan array binding signal (z-score),[13],0.774
same,glycan array binding signal (z-score),[14],-0.462
same,glycan array binding signal (z-score),[15],-0.166
same,glycan array binding signal (z-score),[16],2.08
same,glycan array binding signal (z-score),[17],0.004
same,glycan array binding signal (z-score),[18],-0.209
same,glycan array binding signal (z-score),[19],2.03
same,glycan array binding signal (z-score),[20],-0.229
same,glycan array binding signal (z-score),[21],2.63
same,glycan array binding signal (z-score),[22],3.07
same,glycan array binding signal (z-score),[23],2.1
same,glycan array binding signal (z-score),[24],11.2
same,glycan array binding signal (z-score),[25],3.47
same,glycan array binding signal (z-score),[26],0.004
same,glycan array binding signal (z-score),Gal3S6S(b1-4)GlcNAc,-0.251
same,glycan array binding signal (z-score),Gal6S(b1-4)Glc6S,0.254
same,glycan array binding signal (z-score),Gal6S(b1-4)GlcNAc6S,0.049
same,glycan array binding signal (z-score),[27],0.242
same,glycan array binding signal (z-score),[28],-0.295
same,glycan array binding signal (z-score),[29],-0.522
same,glycan array binding signal (z-score),[30],-0.255
same,glycan array binding signal (z-score),GlcNAc(b1-3)Man,-0.185
same,glycan array binding signal (z-score),[31],-0.456
same,glycan array binding signal (z-score),[32],-0.159
same,glycan array binding signal (z-score),[33],-0.15
same,glycan array binding signal (z-score),[34],-0.322
same,glycan array binding signal (z-score),[35],-0.444
same,glycan array binding signal (z-score),[36],-0.245
same,glycan array binding signal (z-score),[37],-0.618
same,glycan array binding signal (z-score),[38],-0.321
same,glycan array binding signal (z-score),Neu5Ac(a2-6)Gal,-0.301
same,glycan array binding signal (z-score),[39],0.007
same,glycan array binding signal (z-score),[40],-0.03
same,glycan array binding signal (z-score),[41],2.94
same,glycan array binding signal (z-score),[42],3.49
